Laboratory results published in PubChem BioAssay AID2314 (National Center for Advancing Translational Sciences (NCATS), 2010).
The whole screen tested about 300,000 compounds, of which about 37,000 (12%) were called active. What follows is part of a selection rich in actives, with near analogues and random picks from the rest. Values without a mark were called inactive. No stated cut-off is given here; in the data, active means max response mostly above about 13% (no sharp cut-off); inactive means mostly below about 14%.

Test: Cycloheximide Counterscreen for Small Molecule Inhibitors of Shiga Toxin; further: read at 38.3 µM for the half of the compounds with a filed dose; 0% is about no effect
Conditions: cell reporter, cycloheximide protein synthesis inhibition counterscreen; stronger effect = higher value

Row | SMILES | max response
1 | COC(=O)C1(C)CC1(c1ccccc1)c1ccccc1 (configuration not stated) | -2.76%
2 | CCOc1ccc(NC(=O)CN2CCN(CC(=O)Nc3ccc(OC)cc3)CC2)cc1 | -1.52%
3 | Cc1nc2ccccc2nc(C)c1=NOCc1ccc(Cl)cc1Cl | 39.1% (active)
4 | O=[N+]([O-])c1ccc(O)c(/C=N/Nc2ccccc2[N+](=O)[O-])c1 | 15.6% (active)
5 | COc1ccccc1N1CCN(C(=O)c2c(-c3c(Cl)cccc3Cl)noc2C)CC1 | -1.33%
6 | c1ccc(-c2cc3c(NCC4COc5ccccc5O4)ncnc3s2)cc1 (configuration not stated) | 9.76%
7 | Cc1ccsc1C(=O)N/N=C/c1ccc([N+](=O)[O-])cc1 | 55% (active)
8 | COc1ccc(-n2cc(-c3ccccc3)c3c(=S)nc[nH]c32)cc1 | -2.8%
9 | CC(C)c1ccc(-c2nn[nH]n2)cc1 | 23% (active)
10 | CCOc1ccc(NC(=O)Nc2cc(C)ccc2OC)cc1 | 25.4% (active)
11 | CNC(=O)/C(=C\C=C\c1ccccc1)NC(=O)c1ccc([N+](=O)[O-])cc1 | -1.68%
12 | O=C(O)/C(=C/c1cccnc1)NC(=O)c1ccccc1 | 0.766%
13 | COc1ccc(CN2CC(C(=O)NC3CCCCC3)CC2=O)cc1 (configuration not stated) | -2%
14 | Clc1ccc2nc(CSc3ccccc3)cn2c1 | 26.2% (active)
15 | CC[n+]1cc(C)ccc1/C=C/c1ccc(N(C)C)cc1 | 12.8%
16 | Cn1nccc1C(=O)NC1CCCc2c1cnn2-c1ccccc1F (configuration not stated) | -0.344%
17 | CC(C)CCNC(=O)c1ccc2c(Cl)c3c(nc2c1)CCC3 | 48.4% (active)
18 | COc1ccc(CCNC(=O)Cc2ccc(C)cc2)cc1OC | 0.685%
19 | O=C(Nc1ccccc1C(=O)N1CCCCCC1)c1ccccc1Cl | -3.34%
20 | Cc1ccc2nc(N(CCN(C)C)C(=O)C3=COCCO3)sc2c1 | 30.5% (active)
21 | CCc1ccccc1NC(=O)/C(=C/c1ccccc1)c1ccccc1 | 8.5%
22 | Cc1noc(C)c1S(=O)(=O)Nc1cc(C(F)(F)F)ccc1N1CCOCC1 | 1.06%
23 | CCN(CC(=O)NCc1ccco1)S(=O)(=O)c1ccc(F)cc1 | -3.33%
24 | Cc1ccc(N2C(=O)C3CC3C2=O)cc1 (configuration not stated) | -6.06%
25 | Cc1[nH]c2ccccc2c1C(=O)COC(=O)C(C)C | 17.9% (active)

Row | SMILES | max response
26 | CCOC(=O)Cn1c(O)c(N=NC(=O)CNC(=O)Cc2ccccc2)c2ccccc21 | 5.93%
27 | C=CCOC(=O)C1=C[C@@H](c2ccccc2)C[C@@H](OCc2ccc(CO)cc2)O1 | 8.03%
28 | Cn1c(CNC(=O)c2ccccc2F)nnc1SCc1ccc(F)cc1 | 6.96%
29 | COC(=O)c1ccc(N2CCOCC2)c(NC(=O)c2ccc3c(c2)OCCO3)c1 | 0.234%
30 | O=C(NCCN1CCOC1=O)C1CCC(=O)N(CCc2ccc(Cl)cc2)C1 (configuration not stated) | -3.62%
31 | C=CCNC(=O)c1ccccc1SCc1c(C)noc1C | -1.93%
32 | CCN(C(=O)CSc1nnc(-c2ccncc2)o1)c1ccccc1 | -2.4%
33 | COc1ccc(NCCc2ccccn2)cc1 | 30.6% (active)
34 | CCOC(=O)CN(C)Cc1c[nH]c2ccccc12 | 0.657%
35 | O=C(C1CCCO1)N1CCN(C(=S)Nc2cccc(Cl)c2)CC1 (configuration not stated) | 2.71%
36 | CC(=O)c1cc(-c2ccccc2)n(CC(=O)NC2CCCCC2)c1C | -3.63%
37 | CC1CCc2c(sc3nc4n(c(=O)c23)CCS4)C1 (configuration not stated) | 31.9%
38 | CCS(=O)(=O)N1Cc2ccccc2CC1C(=O)Nc1ccc(OC)cc1OC (configuration not stated) | 3.12%
39 | CC(C)CNC(=O)C(=O)NCC(c1ccc2c(c1)OCO2)N1CCOCC1 (configuration not stated) | -4.38%
40 | CN(CCOc1ccccc1)C(=O)c1cc(COc2c(F)cccc2F)on1 | 15.4%
41 | O=C(Nc1nc2cc3c(cc2s1)OCCO3)c1cccc(S(=O)(=O)N2CCOCC2)c1 | -5.43%
42 | CCCCN(CCCC)CCCNC(=O)CN1C(=O)COc2ccc(S(=O)(=O)N3CCC(C)CC3)cc21 | -3.42%
43 | S=C(c1ccc(-c2ccccc2)o1)N1CCCCC1 | 38.1% (active)
44 | NS(=O)(=O)c1ccc(CCNc2nc(C(F)(F)F)nc3ccccc23)cc1 | -0.703%
45 | Clc1ccc(-c2ncc3ccccn23)c(Cl)c1 | -0.544%
46 | Cc1ccc2nc(-c3ccncc3)cc(C(=O)Nc3ccc(OC(F)F)cc3)c2c1 | -4.25%
47 | O=[N+]([O-])c1cnc2ccc3ccccc3c2c1 | 8.23%
48 | Cc1ccc(-n2c(C)cc(C(=O)CSc3nnc4ccccn34)c2C)cc1 | 39.3% (active)
49 | Nc1ccc(SCCN2C(=O)c3ccccc3C2=O)cc1 | 30.6% (active)
50 | O=C1c2ccccc2NC(c2ccccn2)N1NS(=O)(=O)c1ccccc1 (configuration not stated) | 3.3%

Row | SMILES | max response
51 | O=C(NC1CCCC1)C(c1c(F)cccc1Cl)N(C(=O)c1csnn1)C1CC1 (configuration not stated) | -1.83%
52 | CN(C)S(=O)(=O)c1ccc(C(=O)NCCN=C2NS(=O)(=O)c3ccccc32)cc1 | -3.08%
53 | CCN1/C(=C\c2ccc3ccccc3[n+]2CC)Sc2cc(C)ccc21 | 1.19%
54 | COc1cc(OC)c(C(=O)OC(C)C(=O)Nc2cc(C(F)(F)F)ccc2Cl)cc1OC (configuration not stated) | 4.97%
55 | CC1CC(NC(=O)/C(C#N)=C/c2ccc[nH]2)CC(C)(C)C1 (configuration not stated) | 4.89%
56 | Cc1cccc(NC(=O)CCN2CC(C)CC(C)C2)c1 (configuration not stated) | -2.06%
57 | CCOC(=O)CSc1nnc(NC(=O)C2CC(=O)N(c3ccc(F)cc3)C2)s1 (configuration not stated) | 4.08%
58 | CCC(C)(C)n1nnnc1C(c1ccc(OC)c(OC)c1)N1CCN(C(=O)c2ccco2)CC1 (configuration not stated) | -2.11%
59 | CCN(CC)C(=O)CSc1ncnc2c1cnn2-c1ccccc1 | 38.4% (active)
60 | Cc1ccc(-c2csc(NC(=O)c3cccs3)n2)cc1 | 60.5% (active)
61 | O=C(/C=C/c1ccc(F)cc1)Nc1cccc(S(=O)(=O)Nc2cccc(C(F)(F)F)c2)c1 | -2.37%
62 | CCc1nnc(NC(=O)Cc2cccs2)s1 | 1.7%
63 | O=C(O)CCCN1C(=O)c2ccccc2Sc2ncccc21 | -1.01%
64 | Cc1c(CN2CC[C@@H](N3CCN(c4ccccn4)CC3)[C@H](O)C2)[nH]c2ccc(F)cc12 | 1.28%
65 | Cc1nc2ccc(C(=O)N/N=C/c3ccc(O)cc3)cc2[nH]1 | 7.31%
66 | COc1cc(C(=O)N2CCOCC2)cc(OC)c1OC | -5.91%
67 | Cc1nc(N2CCN(c3ccccn3)CC2)c2c(C)c(C(=O)Nc3ccc(F)cc3)sc2n1 | 1.78%
68 | CCN(CC(=O)Nc1ccc2c(c1)OCO2)S(=O)(=O)c1ccccc1 | -0.651%
69 | CCOC(=O)C1CCCN(CCSc2ccc(C)cc2)C1 (configuration not stated) | 0.771%
70 | CC(C)NC(=O)C(c1ccc(F)cc1)N(C(=O)CCC(=O)Nc1ccccn1)c1ccccc1F (configuration not stated) | -2.11%
71 | Cc1nnc(OCC(=O)NCCC2=CCCCC2)c2ccccc12 | -1.88%
72 | CCOC(=O)c1ccc(NC2Nc3cc(C)nn3S2)cc1 (configuration not stated) | 5.82%
73 | Cc1ccc2nc(/C(C#N)=C\c3ccc(OC(=O)c4cccs4)cc3)[nH]c2c1 | 29.1% (active)
74 | COc1ccc(-c2noc(CCCC(=O)NC3CCCC3)n2)cc1OC | 3.35%
75 | COc1ccc(-n2cc(CNC3CCOCC3)c(-c3cccc(F)c3)n2)cc1 | 1.41%

Row | SMILES | max response
76 | O=C(Nc1ccc(Cl)c(Cl)c1)c1ccccc1NC(=O)C1CC=CCC1C(=O)O (configuration not stated) | 38.2% (active)
77 | Cc1cc(/C=C2/SC(=O)N(CC(=O)N3CCCC3)C2=O)ccc1N1CCOCC1 | 12.3%
78 | CCC(=C/c1sc2ccc3ccccc3c2[n+]1C)/C=C1\Sc2ccc3ccccc3c2N1C | -3.42%
79 | CC1=C/C(=N\S(=O)(=O)c2ccccc2)C(C(C)C)=CC1=O | -2.83%
80 | O=S1(=O)CCO[C@H]2Cc3ccccc3[C@H]2N1Cc1ccccc1 | -1.34%
81 | CCOC(=O)Nc1ccc(S(=O)(=O)N(C)C(C)C)cc1 | 2.33%
82 | O=C(Cn1ncc2c3ccccc3n(Cc3ccccc3)c2c1=O)NCCCN1CCOCC1 | 6.16%
83 | O=C(Nc1ccc(S(=O)(=O)N2CCc3ccccc3C2)cc1)c1ccccc1 | -1.47%
84 | C=CCc1cccc(/C=N/NC(=O)COc2ccc(-n3cnnn3)cc2)c1O | 7.64%
85 | Cc1ccc(NC(=O)C2CC2c2ccccc2)cc1 (configuration not stated) | 28.4% (active)
86 | Cc1sc2nc(SCCO)n(-c3ccccc3)c(=O)c2c1C | 1.18%
87 | Cc1c(C)c2ccc(OCC(=O)N3CCN(c4cccc(Cl)c4)CC3)cc2oc1=O | -3.72%
88 | C/C(=N\Nc1ccc([N+](=O)[O-])cc1)c1ccc(-n2nncc2C(C)(C)C)cc1 | -3.73%
89 | O=C(NC(Nc1nc2ccc([N+](=O)[O-])cc2s1)(C(F)(F)F)C(F)(F)F)c1ccccc1 | 0.792%
90 | O=C(NCCCn1ccnc1)c1ccccc1F | 1.63%
91 | CCN(CC)S(=O)(=O)c1cc(C(=O)Nc2ccccn2)ccc1C | 45.1% (active)
92 | Cn1sc(=O)c2cc(S(=O)(=O)NC3CC3)ccc21 | -2.97%
93 | CCN(CC(=O)NC(=O)NCc1ccccc1)Cc1nc2ccccc2c(=O)[nH]1 | -2.64%
94 | COc1cccc(NC(=O)c2ccccc2N(Cc2ccccc2)S(C)(=O)=O)c1 | 1.56%
95 | CCc1ccc(-c2cc3c(=O)n(CC(=O)NCCCN4CCN(Cc5ccccc5)CC4)nc(C)n3n2)cc1 | -1.84%
96 | COc1ccc2c(c1)c(=O)c(C(=O)c1ccc(Cl)cc1)cn2CC(=O)Nc1ccc(F)cc1 | -2.23%
97 | CC(C)(C)NC(=O)C(=O)NN=C1CCCCCCC1 | 17.4%
